Inconclusive results are not listed. A call without a number means that no potency is given here. Active and inactive are the calls of the source. Unless noted, calls follow the shape of the dose curve; as a rule, active = well fitted curve in the direction sought with a large enough effect; inconclusive = small, poorly fitted or top-dose-only effect, or another doubt; inactive = no such curve, though single readings can be large; an effect the other way counts as inactive or inconclusive.
Legend:
[1] = High Content Imaging Cell-Based qHTS for Inhibitors of the mTORC1 Signaling Pathway in MEF Cells (AID 2667);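 also: Tsc2-/- p53-/- MEFs stably re-expressing wild-type Tsc2 exposed 24 h; series mostly up to about 38 µM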
How it was run: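 WT MEFs (Tsc2-/-, p53-/- re-expressing Tsc2), in DMEM + 10% FBS, were treated with compound for 24 h at 37 C. Cells were then fixed and stained for phospho-rpS6 Ser235/236 with propidium iodide as cell count. Values are % positive cells, with thresholds set against rapamycin-treated cells.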

[2] = Cytometry Cell-Based qHTS for Inhibitors of the mTORC1 Signaling Pathway in MEF cells (AID 2668);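 also: Tsc2-/- p53-/- mouse embryonic fibroblasts stably re-expressing wild-type Tsc2; percent cells positive for phospho-rpS6 Ser235/236 relative to propidium iodide stain; series mostly up to about 38 µM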
How it was run: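 Tsc2-/-, p53-/- MEFs re-expressing WT Tsc2; cpd 24 hrs, 37 degree Celsius; PFA fix, Alexa-488 p-rpS6 (Ser235/236) Ab 2 hrs RT, PI counterstain; Acumen 488nm scan; p-S6/PI ratio → % positive cells; PI count = viability.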

[3] = Validation screen for small molecules that induce DNA re-replication in MCF 10A normal breast cells (AID 463097); also: nearly all actives have a fitted effect of over 60% in size; also: potency is read from the fitted curve at half-maximal effect
How it was run: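 Image-based qHTS: normal breast cells are incubated with compound for 48 hr, stained with Hoechst, and scanned for total nuclear fluorescence. Compounds raising the fraction of nuclei with elevated DNA content count as re-replication inducers.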

[4] = target: Ubiquitin carboxyl-terminal hydrolase 2 (Homo sapiens) (UniProt O75604); experiment: qHTS Validation Assay for Inhibitors of Ubiquitin-specific Protease USP2a Using CHOP2 as the Reporter (AID 463106)
Ubiquitin carboxyl-terminal hydrolase 2 (Homo sapiens), sequence (O75604 whole entry, looked up): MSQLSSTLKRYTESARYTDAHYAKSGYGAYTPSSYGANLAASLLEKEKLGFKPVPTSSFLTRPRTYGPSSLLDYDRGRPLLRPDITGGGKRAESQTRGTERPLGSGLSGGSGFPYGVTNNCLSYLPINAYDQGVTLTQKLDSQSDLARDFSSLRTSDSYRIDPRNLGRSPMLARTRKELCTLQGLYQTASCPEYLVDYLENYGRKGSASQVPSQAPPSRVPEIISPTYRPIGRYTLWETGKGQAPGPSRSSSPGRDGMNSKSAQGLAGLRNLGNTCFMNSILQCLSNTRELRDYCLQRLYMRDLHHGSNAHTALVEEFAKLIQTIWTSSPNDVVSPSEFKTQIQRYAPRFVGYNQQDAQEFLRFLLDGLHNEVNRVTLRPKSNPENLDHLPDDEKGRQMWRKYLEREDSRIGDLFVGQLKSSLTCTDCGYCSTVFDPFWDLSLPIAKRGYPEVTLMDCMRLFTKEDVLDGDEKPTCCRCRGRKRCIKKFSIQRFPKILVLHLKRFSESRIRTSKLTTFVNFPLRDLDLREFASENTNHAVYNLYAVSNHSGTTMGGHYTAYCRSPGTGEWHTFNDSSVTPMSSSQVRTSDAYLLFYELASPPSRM
How it was run: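 USP2 core (10 nM final) was preincubated with compound 30 min at RT in pH 8.0 Tris/CaCl2/beta-ME/CHAPS buffer. Ub-CHOP2 and reporter substrate (25 nM final each) were then added, with fluorescence (Ex 485/Em 531) read after 60 min. Data were normalized to NEM full inhibition and fitted to concentration-response curves.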

[5] = target: DNA polymerase III PolC-type (Bacillus subtilis (strain 168)) (UniProt P13267); experiment: qHTS Validation Assay for the Inhibitors of DNA Replication in Gram-Positive Bacteria (AID 485295);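 also: reconstituted holoenzyme with PolC plus beta clamp SSB and primase; PicoGreen fluorescence of double-stranded DNA made on primed circular M13 template; series mostly up to about 57 µM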
DNA polymerase III PolC-type (Bacillus subtilis (strain 168)), sequence (P13267 whole entry, looked up): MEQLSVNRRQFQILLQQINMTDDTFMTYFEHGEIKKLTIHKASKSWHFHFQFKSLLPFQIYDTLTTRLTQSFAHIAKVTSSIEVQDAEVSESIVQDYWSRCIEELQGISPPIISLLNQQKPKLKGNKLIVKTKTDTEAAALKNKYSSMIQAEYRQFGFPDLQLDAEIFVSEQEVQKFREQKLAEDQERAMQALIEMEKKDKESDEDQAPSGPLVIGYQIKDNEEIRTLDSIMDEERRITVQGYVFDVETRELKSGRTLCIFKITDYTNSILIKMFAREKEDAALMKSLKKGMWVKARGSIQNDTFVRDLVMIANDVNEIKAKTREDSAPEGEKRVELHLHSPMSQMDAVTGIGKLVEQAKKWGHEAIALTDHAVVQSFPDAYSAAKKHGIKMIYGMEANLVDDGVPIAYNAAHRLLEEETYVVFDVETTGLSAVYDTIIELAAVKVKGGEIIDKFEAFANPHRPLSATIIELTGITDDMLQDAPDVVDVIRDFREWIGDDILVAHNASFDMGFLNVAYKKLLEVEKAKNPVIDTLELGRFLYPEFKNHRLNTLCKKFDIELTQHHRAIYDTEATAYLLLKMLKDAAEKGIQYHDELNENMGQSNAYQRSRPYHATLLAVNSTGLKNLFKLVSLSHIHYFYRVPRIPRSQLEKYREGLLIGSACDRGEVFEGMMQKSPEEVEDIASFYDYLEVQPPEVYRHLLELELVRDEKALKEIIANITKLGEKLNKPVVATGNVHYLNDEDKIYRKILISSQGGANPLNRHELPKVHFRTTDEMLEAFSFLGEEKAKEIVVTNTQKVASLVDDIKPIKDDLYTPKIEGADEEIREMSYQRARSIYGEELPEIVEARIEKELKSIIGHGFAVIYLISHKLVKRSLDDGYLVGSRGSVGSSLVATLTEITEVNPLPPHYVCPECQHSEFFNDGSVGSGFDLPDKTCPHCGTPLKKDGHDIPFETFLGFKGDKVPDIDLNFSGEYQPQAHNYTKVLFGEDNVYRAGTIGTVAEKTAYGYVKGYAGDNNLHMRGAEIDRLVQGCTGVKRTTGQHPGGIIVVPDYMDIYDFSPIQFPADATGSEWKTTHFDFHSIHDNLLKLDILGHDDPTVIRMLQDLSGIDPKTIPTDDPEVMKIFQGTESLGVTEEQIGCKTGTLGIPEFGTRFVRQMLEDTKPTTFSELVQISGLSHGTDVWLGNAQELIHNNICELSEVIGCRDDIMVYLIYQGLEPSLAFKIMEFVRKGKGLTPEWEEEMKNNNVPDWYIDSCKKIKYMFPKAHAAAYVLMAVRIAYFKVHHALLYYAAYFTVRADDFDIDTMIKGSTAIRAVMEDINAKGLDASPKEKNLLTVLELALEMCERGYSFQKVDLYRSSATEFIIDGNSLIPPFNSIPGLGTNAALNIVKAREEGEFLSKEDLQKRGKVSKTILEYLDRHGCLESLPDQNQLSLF
How it was run: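 First, compound is mixed with the reconstituted replication complex and held at room temperature. Next, circular single-stranded M13Gori with nucleotides starts synthesis. Finally, PicoGreen in EDTA halts the reaction and stains double-stranded product for fluorescence reading.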

[6] = target: Tumor susceptibility gene 101 protein (Homo sapiens) (UniProt Q99816); experiment: qHTS Validation Assay for Iinhibitors of HIV-1 Budding by Blocking the Interaction of PTAP/TSG101 (AID 485342; calls by dose curve)
Tumor susceptibility gene 101 protein (Homo sapiens), sequence (Q99816 whole entry, looked up, the tested form may be a part): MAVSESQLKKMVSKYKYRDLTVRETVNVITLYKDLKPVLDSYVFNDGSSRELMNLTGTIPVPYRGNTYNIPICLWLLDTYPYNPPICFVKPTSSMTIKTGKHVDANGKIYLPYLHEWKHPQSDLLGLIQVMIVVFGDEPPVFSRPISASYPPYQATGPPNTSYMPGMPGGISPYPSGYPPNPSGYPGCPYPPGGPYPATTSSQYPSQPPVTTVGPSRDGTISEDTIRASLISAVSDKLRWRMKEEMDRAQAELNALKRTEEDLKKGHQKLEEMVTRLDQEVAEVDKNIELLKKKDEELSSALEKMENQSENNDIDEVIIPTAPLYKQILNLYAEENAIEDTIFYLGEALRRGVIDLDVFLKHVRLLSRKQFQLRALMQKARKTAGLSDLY
How it was run: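 Binding of a FITC-tagged PTAP-motif peptide (50 nM) to the Tsg101 binding domain (10 uM) is monitored by fluorescence polarization. Compounds are pin-delivered before peptide addition, and incubation runs 20 min at room temperature.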

[7] = qHTS Validation Assay to Find Inhibitors of Chronic Active B-Cell Receptor Signaling (AID 485345; active = well fitted curve in the direction sought with a large enough effect in the main read-out, with a control signal flat, not every such curve was filed as active)
How it was run: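 TMD8 ABC-DLBCL cells stably carrying doxycycline-inducible IkappaBalpha–green luciferase fusion plus unfused red luciferase; compounds 46 uM to 3 nM, 4 h at 37C with doxycycline. Corrected green/red luminescence ratio normalized to 10 uM MG-132 and basal cell wells; curves fitted.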

[8] = target: Beta-2 adrenergic receptor (Homo sapiens) (UniProt P07550); experiment: qHTS validation assay of beta-arrestin-biased ligands of beta2-adrenergic receptor (AID 485366)
How it was run: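 Luminescence from a tTA-responsive luciferase, induced when recombinant beta-arrestin is recruited to recombinant beta2-AR, served as the agonism signal. Cells were exposed to compound for 18 hr at 37 degrees C; titrations spanned up to 46 microM.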

[9] = Quantitative high throughput screen for delayed death inhibitors of the malarial parasite plastid, 96 hour incubation (AID 488745); also: nearly all actives have a fitted effect of over 70% in size; also: potency is read from the fitted curve at half-maximal effect
How it was run: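 Growth of reporter-bearing P. falciparum in red cells is measured after 96 h with compound, covering two erythrocytic cycles. Luminescence from the integrated luciferase serves as the growth signal.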

[10] = target: Thioredoxin reductase 1, cytoplasmic (Rattus norvegicus) (UniProt O89049); experiment: qHTS Assay for Inhibitors of Mammalian Selenoprotein Thioredoxin Reductase 1 (TrxR1) (AID 488773); conditions: Potency: inhibition; also: nearly all actives have a fitted effect of over 40% in size; also: potency is read from the fitted curve at half-maximal effect
Thioredoxin reductase 1, cytoplasmic (Rattus norvegicus), sequence (O89049 whole entry, looked up): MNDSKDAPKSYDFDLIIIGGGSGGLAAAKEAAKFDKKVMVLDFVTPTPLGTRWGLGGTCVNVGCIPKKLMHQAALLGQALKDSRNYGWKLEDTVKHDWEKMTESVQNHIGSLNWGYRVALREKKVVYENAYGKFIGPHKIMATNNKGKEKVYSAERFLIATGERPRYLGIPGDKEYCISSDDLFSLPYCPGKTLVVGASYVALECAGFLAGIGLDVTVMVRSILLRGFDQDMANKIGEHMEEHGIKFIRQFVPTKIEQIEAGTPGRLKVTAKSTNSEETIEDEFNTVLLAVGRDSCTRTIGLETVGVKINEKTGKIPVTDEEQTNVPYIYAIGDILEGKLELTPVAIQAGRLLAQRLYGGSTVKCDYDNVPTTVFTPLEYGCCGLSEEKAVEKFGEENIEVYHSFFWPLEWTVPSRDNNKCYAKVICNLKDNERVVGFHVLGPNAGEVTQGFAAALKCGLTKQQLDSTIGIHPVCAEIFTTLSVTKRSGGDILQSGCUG
How it was run: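 Steps: enzyme (90 nM) plus NADPH (400 uM final), 5 min at ~22 deg C; compound added, 15 min; selenite (400 uM final) added; fluorescence followed for 8 min. Concentration-response curves derived from the normalized delta values.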

[11] = target: Flap endonuclease 1 (Homo sapiens) (UniProt P39748); experiment: qHTS Validation Assay for the Inhibitors of Human Flap endonuclease 1 (FEN1) (AID 488816)
How it was run: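 Human FEN1 (10 nM) preincubated 15 min at room temperature with compounds, then flap DNA substrate added at 50 nM final. Fluorescence read at 0 and 15 min; concentration-response fitted with four-parameter Hill equation.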

[12] = target: M-phase phosphoprotein 8 (Homo sapiens) (UniProt Q99549); experiment: qHTS Validation Assay for Inhibitors for MPP8 Chromodomain Interactions with Methylated Histone Tails (AID 488949);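 also: 50 nM MPP8 with 50 nM peptide preformed then compounds added for 30 min; AlphaScreen signal from MPP8 chromodomain bound to biotinylated H3K9me3 peptide; top concentration of the series differs between compounds; nearly all actives have a fitted effect of over 55% in size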
M-phase phosphoprotein 8 (Homo sapiens), sequence (Q99549 whole entry, looked up): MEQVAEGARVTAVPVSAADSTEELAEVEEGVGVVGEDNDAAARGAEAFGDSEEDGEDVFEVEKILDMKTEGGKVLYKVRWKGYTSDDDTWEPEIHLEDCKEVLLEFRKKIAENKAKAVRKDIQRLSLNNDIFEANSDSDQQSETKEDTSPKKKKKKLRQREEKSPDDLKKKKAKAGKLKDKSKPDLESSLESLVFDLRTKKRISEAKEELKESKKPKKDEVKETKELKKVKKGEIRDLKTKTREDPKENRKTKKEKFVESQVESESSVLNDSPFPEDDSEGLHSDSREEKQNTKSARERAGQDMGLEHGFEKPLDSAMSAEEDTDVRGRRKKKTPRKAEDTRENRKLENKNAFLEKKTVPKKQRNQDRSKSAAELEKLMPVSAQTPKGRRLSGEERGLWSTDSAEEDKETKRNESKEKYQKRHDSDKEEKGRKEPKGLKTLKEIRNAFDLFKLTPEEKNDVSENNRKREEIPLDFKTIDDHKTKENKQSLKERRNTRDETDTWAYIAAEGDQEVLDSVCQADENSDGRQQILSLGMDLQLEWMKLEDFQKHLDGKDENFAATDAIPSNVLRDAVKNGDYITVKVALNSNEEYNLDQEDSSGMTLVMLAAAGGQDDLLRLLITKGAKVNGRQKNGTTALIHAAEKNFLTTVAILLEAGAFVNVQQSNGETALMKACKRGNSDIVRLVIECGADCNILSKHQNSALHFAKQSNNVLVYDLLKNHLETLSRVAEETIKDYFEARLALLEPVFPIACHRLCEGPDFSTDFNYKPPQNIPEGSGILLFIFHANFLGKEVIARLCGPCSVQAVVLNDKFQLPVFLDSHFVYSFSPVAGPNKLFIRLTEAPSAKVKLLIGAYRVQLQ
How it was run: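 50 nM MPP8 + 50 nM b-H3K9me3 peptide, PBS pH 7.4/0.01% Tween-20, 30 min RT; + cpd 30 min RT; + AlphaScreen donor/Ni-chelate acceptor beads 10 ug/mL final, 30 min dark; luminescence read.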

[13] = target: Methanococcus maripaludis chaperonin (MmCpn) (UniProt Q6LX38); experiment: High-Throughput Screening for Modulators of Cytosolic Chaperonin Activity: MmCpn Primary Screen (AID 488978);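 also: 50 nM MmCpn enzyme hydrolysing 30 µM ATP at 37 °C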
How it was run: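 Steps: chaperonin 50 nM final; add compound, 5 min RT; start with ATP, 30 uM final; hold 10 min at 37C; add ADP Transcreener HTRF reagent, 5 min; read ex 320, em 590 and 665 nm.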

[14] = target: Transient receptor potential cation channel subfamily V member 1 (Homo sapiens) (UniProt Q8NER1); experiment: HTS Assay for Compounds that Act as Enhancers of the Vanilloid Receptor 1 (AID 488979)
How it was run: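 TRPV1 cells loaded with Fluo-8 calcium dye; compound added and Ca2+ signal (ex 480/em 520 nm) followed 3 min, then capsaicin at EC20 added and read 2 more min to detect enhancement.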

[15] = target: Thyrotropin receptor (Homo sapiens) (UniProt P16473); experiment: qHTS Assay for Antagonists of the Thyroid Stimulating Hormone Receptor (AID 488980); also: series mostly up to about 58 µM
Thyrotropin receptor (Homo sapiens), sequence (P16473 whole entry, looked up): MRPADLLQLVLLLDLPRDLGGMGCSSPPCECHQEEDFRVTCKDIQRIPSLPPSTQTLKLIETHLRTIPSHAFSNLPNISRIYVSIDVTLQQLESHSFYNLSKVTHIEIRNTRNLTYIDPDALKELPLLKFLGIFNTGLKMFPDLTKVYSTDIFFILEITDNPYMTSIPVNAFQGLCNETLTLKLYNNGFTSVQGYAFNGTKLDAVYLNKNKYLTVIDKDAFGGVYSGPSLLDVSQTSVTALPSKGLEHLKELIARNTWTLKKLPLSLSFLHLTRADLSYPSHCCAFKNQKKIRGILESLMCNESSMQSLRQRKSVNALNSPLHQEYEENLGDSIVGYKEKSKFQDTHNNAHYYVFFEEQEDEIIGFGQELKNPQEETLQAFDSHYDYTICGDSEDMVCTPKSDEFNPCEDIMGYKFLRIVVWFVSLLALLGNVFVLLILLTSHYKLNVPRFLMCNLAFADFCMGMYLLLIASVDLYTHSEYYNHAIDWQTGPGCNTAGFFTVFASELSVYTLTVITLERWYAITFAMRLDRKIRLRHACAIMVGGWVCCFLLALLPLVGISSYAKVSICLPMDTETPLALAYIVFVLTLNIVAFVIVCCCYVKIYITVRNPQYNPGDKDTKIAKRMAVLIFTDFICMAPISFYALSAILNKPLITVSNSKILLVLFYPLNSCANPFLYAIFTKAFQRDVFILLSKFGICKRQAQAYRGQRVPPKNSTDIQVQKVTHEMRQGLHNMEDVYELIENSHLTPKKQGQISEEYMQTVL
How it was run: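 Readout is cAMP by HTRF competition between cellular cAMP and cAMP-d2 for a cryptate-labelled antibody. Antagonism was assessed in TSHR-transfected HEK293 cells stimulated with 4 nM TSH (EC80, final) in the presence of RO 20-1724.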

[16] = target: D(1A) dopamine receptor (Homo sapiens) (UniProt P21728); experiment: HTS Assay for Allosteric Agonists of the Human D1 Dopamine Receptor: Primary Screen for Agonists (AID 488981)
How it was run: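 Tetracycline-induced HEK293 Trex D1 cells with forced coupling to calcium, loaded with no-wash calcium dye; kinetic fluorescence read 180 s after compound addition for agonism, then a further 180 s after an EC20 dopamine challenge for potentiation.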

[17] = Quantitative high throughput screen for delayed death inhibitors of the malarial parasite plastid, 48 hour incubation (AID 488752); also: nearly all actives have a fitted effect of over 65% in size
How it was run: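 One parasite generation (48 h, 37 C, 5% CO2) of luciferase-reporter P. falciparum in erythrocytes is run with test compound; decreased luminescence indicates inhibited growth.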

[18] = target: Thioredoxin reductase 1, cytoplasmic (Rattus norvegicus) (UniProt O89049); experiment: qHTS Assay for Substrates of Mammalian Selenoprotein Thioredoxin Reductase 1 (TrxR1) (AID 488772);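 also: NADPH fluorescence in the first read after selenite addition and not the 8 min delta; series mostly up to about 57 µM; a drop in NADPH fluorescence below the no-compound background marks a TrxR1 substrate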
How it was run: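 Quantitative HTS in Tris-HCl buffer at pH 7.5 with EDTA and Tween-20, using rat TrxR1, 400 uM NADPH and 400 uM selenite (final). A fall in initial NADPH fluorescence relative to background marked substrate behaviour.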

[19] = target: Chromobox protein homolog 1 (Homo sapiens) (UniProt P83916); experiment: qHTS Validation Assay for Inhibitors of HP1-beta Chromodomain Interactions with Methylated Histone Tails (AID 488953);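 also: loss of AlphaScreen luminescence from HP1-beta binding biotinylated H3K9me3 peptide; series mostly up to about 110 µM; nearly all actives have a fitted effect of over 50% in size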
Chromobox protein homolog 1 (Homo sapiens), sequence (P83916 whole entry, looked up): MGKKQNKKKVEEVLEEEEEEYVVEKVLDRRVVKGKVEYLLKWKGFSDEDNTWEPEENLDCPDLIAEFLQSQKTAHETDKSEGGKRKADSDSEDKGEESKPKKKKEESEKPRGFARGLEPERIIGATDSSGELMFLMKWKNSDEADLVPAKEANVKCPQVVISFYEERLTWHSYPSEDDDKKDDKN
How it was run: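 Measured as loss of AlphaScreen luminescence from streptavidin donor and nickel acceptor beads (10 ug/mL final) bridging HP1-beta and biotin-H3(1-18)K9me3, each 50 nM. Compounds met the preassembled complex for 30 min at RT.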

| SMILES | Potency [1] | Potency [2] | Potency [3] | outcome [4] | Potency [5] | outcome [6] | Potency [7] | outcome [8] | Potency [9] | Potency [10] | Potency [11] | Potency [12] | outcome [13] | outcome [14] | outcome [15] | Potency [16] | Potency [17] | outcome [18] | Potency [19] |
| --- | --- | --- | --- | --- | --- | --- | --- | --- | --- | --- | --- | --- | --- | --- | --- | --- | --- | --- | --- |
| CCn1cc(C(=O)O)c(=O)c2cc3c(cc21)OCO3 | inactive | inactive | inactive | inactive | inactive | inactive | inactive | inactive | inactive | inactive | inactive | inactive | inactive | inactive | inactive | inactive |  |  |  |
| CCc1c(C)[nH]c2c1C(=O)C(CN1CCOCC1)CC2 (stereo not drawn) | inactive | inactive | inactive | inactive | inactive | inactive | inactive | inactive | inactive | 29.9 µM (active) | inactive | inactive | inactive | inactive | inactive | inactive | inactive | inactive |  |
| CC(=O)OCC1=C(C(=O)O)N2C(=O)[C@@H](NC(=O)Cc3cccs3)[C@H]2SC1 | inactive | inactive | inactive | inactive | inactive | inactive | inactive | inactive | inactive |  |  | inactive | inactive | inactive | inactive | inactive | inactive | inactive | inactive |
| Cc1nc2ccccn2c(=O)c1CCN1CCC(C(=O)c2ccc(F)cc2)CC1 | inactive | inactive | inactive | inactive | inactive | inactive | inactive | inactive | inactive | inactive | inactive | inactive |  | inactive |  | inactive | inactive | inactive | inactive |
| CN(C)C(=O)Oc1ccc[n+](C)c1 | inactive | inactive | inactive | inactive | inactive | inactive | inactive | inactive | inactive | inactive | inactive |  | inactive | inactive | inactive | inactive | inactive | inactive |  |
| Fc1ccc(C(c2ccc(F)cc2)N2CCN(C/C=C/c3ccccc3)CC2)cc1 | inactive | inactive | 12.6 µM (active) | inactive | inactive | inactive | inactive | inactive | 10.4 µM (active) | inactive | inactive | inactive | inactive | inactive | inactive | inactive |  | inactive |  |
| COc1ccc(CN(CCN(C)C)c2ccccn2)cc1 | inactive | inactive | inactive | inactive | inactive | inactive | inactive | inactive | inactive | inactive | inactive |  | inactive | inactive |  | inactive | inactive | inactive | inactive |
| CN(C)CCN(Cc1cccs1)c1ccccn1 | inactive | inactive | inactive | inactive | inactive | inactive | inactive | inactive | inactive | inactive | inactive | inactive |  |  | inactive | inactive | inactive | inactive | inactive |
| CCCN(CCC)CCc1cccc2c1CC(=O)N2 | inactive | inactive | inactive | inactive | inactive | inactive | inactive | inactive | inactive | inactive | inactive |  |  | inactive | inactive | inactive | inactive | inactive | inactive |
| CCO/C([O-])=N/c1c[n+](N2CCOCC2)no1 | inactive | inactive | inactive | inactive | inactive | inactive | inactive | inactive |  | inactive | inactive | inactive |  | inactive | inactive | inactive | inactive | inactive | inactive |
| CCN(CC)CCOCCOC(=O)C1(c2ccccc2)CCCC1 | inactive | inactive | inactive | inactive | inactive | inactive | inactive | inactive |  | inactive | inactive | inactive | inactive | inactive | inactive | inactive | inactive | inactive | inactive |
| C[N+](C)(C)CCOC(N)=O | inactive | inactive | inactive | inactive | inactive | inactive | inactive | inactive | inactive | inactive | inactive |  | inactive | inactive | inactive | inactive | inactive | inactive | inactive |
| CN(C)CC/C=C1\c2ccccc2COc2ccccc21 | inactive | inactive | inactive | inactive | inactive | inactive | inactive | inactive | inactive | inactive | inactive |  |  |  | inactive | inactive | inactive | inactive | inactive |
| CN=C(NC#N)NCCSCc1nc[nH]c1C | inactive | inactive | inactive | inactive | inactive | inactive | inactive | inactive | inactive | inactive | inactive |  |  | inactive | inactive | inactive | inactive | inactive | inactive |
| CC(C(=O)O)c1ccc(CC2CCCC2=O)cc1 (stereo not drawn) | inactive | inactive | inactive | inactive | inactive | inactive | inactive | inactive | inactive | inactive | inactive |  | inactive | inactive | inactive | inactive | inactive |  |  |
| FC(F)(F)c1ccccc1-n1ccnc1 | inactive | inactive | inactive | inactive | inactive | inactive | inactive | inactive |  | inactive | inactive |  | inactive | inactive |  | inactive | inactive | inactive |  |
| CCN(Cc1ccncc1)C(=O)C(CO)c1ccccc1 (stereo not drawn) | inactive | inactive | inactive | inactive | inactive | inactive | inactive | inactive | inactive | inactive | inactive |  | inactive | inactive | inactive | inactive | inactive | inactive | inactive |

From PubChem BioAssay (NCATS)
